# Reference: the supplement of paper PMC6555819
# Columns and labels:
# Test in all cases: PBM binding z-score (relative to random genomic background probes); higher = stronger binding; sequences stand for … in GC…GCGATTGACAGCGTAGAATGAAGG
# [1] = system: FXR:RXRa (NR concentration 270 nM, RXRa partner concentration 90 nM)
# In short: (§1)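 Probes were double-stranded and carried 34-nt variable regions with direct-repeat seeds, single-nucleotide variants, half-site ablations and random human genomic background sequences, printed on custom Agilent 4×180K protein-binding microarrays. Arrays were incubated 1 h with ligand-free nuclear receptor dimers in PBS pH 7.4, 2% milk, 0.02% Triton X-100, 1 mM DTT, 0.2 mg/mL BSA and 0.4 mg/ml salmon testes DNA. Antibodies against each partner (one per run) detected binding, and scanned fluorescence was regression-normalized. Binding z-scores use the random background probes as reference.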
# [2] = system: LXRa:RXRa (NR concentration 270 nM, RXRa partner concentration 90 nM)
# In short: as §1
# [3] = system: LXRa homodimer (NR concentration 270 nM)
# In short: as §1
# [4] = system: LXRb:RXRa (NR concentration 270 nM, RXRa partner concentration 90 nM)
# In short: as §1
# [5] = system: LXRb homodimer (NR concentration 270 nM)
# In short: as §1
# [6] = system: PPARa:RXRa (NR concentration 270 nM, RXRa partner concentration 90 nM)
# In short: as §1
# [7] = system: PPARg:RXRa (NR concentration 180 nM, RXRa partner concentration 90 nM)
# In short: as §1
# [8] = system: PPARg:RXRa 270nM:90nM, anti-RXR (NR concentration 270 nM, RXRa partner concentration 90 nM)
# In short: as §1
# [9] = system: PPARg:RXRa 30nM:10nM, anti-RXR (NR concentration 30 nM, RXRa partner concentration 10 nM)
# In short: as §1
# [10] = system: PPARg:RXRa 90nM:30nM, anti-RXR (NR concentration 90 nM, RXRa partner concentration 30 nM)
# In short: as §1
# [11] = system: PPARg:RXRa DBDmut IVT, anti-RXR (DBD mutation: RXRa K156A/R161A, NR concentration 270 nM, RXRa partner concentration 90 nM)
# In short: as §1
# [12] = system: PPARg:RXRa IVT, anti-PPARg (NR concentration 270 nM, RXRa partner concentration 90 nM)
# In short: as §1
# [13] = system: PPARg DBDmut:RXRa IVT, anti-PPARg (DBD mutation: PPARg1 K132A/R137A, NR concentration 270 nM, RXRa partner concentration 90 nM)
# In short: as §1
# [14] = system: PPARg DBDmut IVT, anti-PPARg (DBD mutation: PPARg1 K132A/R137A, NR concentration 270 nM)
# In short: as §1
# [15] = system: PPARg homodimer (NR concentration 180 nM)
# In short: as §1
# [16] = system: PXR:RXRa (NR concentration 270 nM, RXRa partner concentration 90 nM)
# In short: as §1
# [17] = system: PXR homodimer (NR concentration 270 nM)
# In short: as §1
# [18] = system: RARa:RXR (NR concentration 270 nM, RXRa partner concentration 90 nM)
# In short: as §1
# [19] = system: RARa homodimer (NR concentration 270 nM)
# In short: as §1
# [20] = system: RARb:RXRa (NR concentration 270 nM, RXRa partner concentration 90 nM)
# In short: as §1
Sequence,PBM binding z-score [1],PBM binding z-score [2],PBM binding z-score [3],PBM binding z-score [4],PBM binding z-score [5],PBM binding z-score [6],PBM binding z-score [7],PBM binding z-score [8],PBM binding z-score [9],PBM binding z-score [10],PBM binding z-score [11],PBM binding z-score [12],PBM binding z-score [13],PBM binding z-score [14],PBM binding z-score [15],PBM binding z-score [16],PBM binding z-score [17],PBM binding z-score [18],PBM binding z-score [19],PBM binding z-score [20]
TAGCCTAGGTCACGCGGGCCAGTATAGTGTCGGC,5.13,3.81,0.104,2.03,-0.215,4.31,4.11,4.02,0.903,3.02,2.95,4.27,-0.0213,0.00762,1.6,1.84,-0.691,3.32,-0.183,4.33
GCTGCTAGGTCAGGTTGGTGAGCTAACGGGTACG,1.04,0.598,-0.365,0.053,-0.485,1.22,0.336,0.876,-0.603,0.225,2.52,1.93,-0.822,-0.37,0.201,0.142,-0.5,0.873,-0.817,3.24
ATATGTAGGGTAAGGGTCATTCAGGTTGGTTCGC,4.75,4.47,2.94,4.47,3.06,6.52,11.9,10.3,11.2,12,6.71,7.53,5.99,4.1,6.25,5.47,4.86,5.19,3.71,3.53
ACAGACACGTGATGAAGGTAACTCAGGCTATCAT,0.135,0.0254,-0.272,0.133,-0.0548,-0.111,0.787,-0.012,0.0893,-0.0553,-0.318,-0.0146,0.501,0.226,0.142,-0.0986,0.0203,0.352,0.63,-0.138
ACTAGTTGGTCAGCAGAGGTCACACACAATTCGG,4.13,4.71,4.06,4.34,1.39,4.7,3.33,3.79,1.16,3.11,1.92,3.43,1.09,0.493,3.51,5.73,1.6,5.96,2.56,4.17
TAGCCTAGGTCATTGGGCCAGTGTAGTACGCATC,4.3,3.42,0.864,2.46,0.102,3.86,3.6,3.76,0.587,2.41,2.97,4.15,1.07,-0.249,0.874,1.41,-0.395,2.15,-0.103,3.69
CGTCCAAGGTCAGCATGTCAGTGAAAGCGACGTG,5.06,3.16,-0.309,2.27,-0.251,4.07,2.43,3.09,0.443,1.45,2.52,2.35,-0.0905,-0.674,2.58,2.41,0.102,3.01,0.765,4.93
TCTTGTAGATCAACAGGAGGTTACGAAAGATCGA,0.309,1.28,0.0638,0.991,-0.0897,1.55,0.26,1.65,2.53,1.91,1.67,1.04,0.791,0.725,0.494,0.945,0.0297,1.38,-0.191,0.551
CCTATTAGTTGACCATGAGGGCAACCGAAGCTCG,1.01,0.684,0.747,0.619,0.6,0.652,0.438,0.373,-0.175,0.282,0.64,0.77,0.542,0.384,1.98,1.48,1.48,1.37,1.39,1.52
AGAACGAGGGCACACTGAGTTGATAGCAGAGTAG,0.801,0.517,-0.135,0.356,-0.454,2.02,1.96,1.64,0.493,1.01,3.87,3.8,0.337,0.314,0.871,1.29,0.305,0.924,0.142,2.16
CCAGACAGGTGAGAAGGAAACTCAGCCTCGATTA,0.0152,-0.159,0.111,-0.146,-0.36,0.0665,0.519,0.482,-0.0162,0.249,1.07,0.281,0.656,-0.614,0.615,-0.158,0.143,0.0468,0.447,0.0743
ACAGACAGGTGATGAAGGTACCTCAGGCTATCAT,-0.309,-0.187,-0.266,-0.411,-0.507,-0.132,0.682,-0.0814,0.3,-0.00206,-0.0914,0.0194,0.29,0.042,-0.0635,-0.279,0.235,0.00944,-0.363,-0.00921
TCTTCTAGATCAAAGGTTAAGAAAGCCGAAGCCT,1.43,1.87,-0.049,2.13,0.536,4.9,7.46,8.19,8.13,8.51,2.42,3.52,0.463,0.915,1.09,1.63,-0.258,2.74,0.0747,1.98
ATCTCTAGGTAAAGTTCAGTGGAAGATCGATAGA,1.56,2.02,1.68,1.29,1.27,2.23,2.75,3.85,2.32,3.46,2.46,2.61,1.21,1.71,1.29,2.07,1.8,1.44,1.81,2.86
